# According to PubChem BioAssay (Tox21):
# Values without a mark were called inactive. Calls follow the shape of the full dose curve.
# Test: qHTS assay to identify small molecule agonists of the sonic hedgehog signaling (Shh) pathway (AID 1259368);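 also: NIH/3T3-derived 3T3Gli1-Luc cells carrying a stable Gli1-driven firefly luciferase reporter; nearly all actives have a fitted effect of over 15% in size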
# Settings: NIH/3T3 Gli1-Luc reporter, luciferase, 24 h, active compounds read high; series mostly up to 92.4 µM; activity change: at the top concentration
# Source text: National Center for Advancing Translational Sciences [NCATS]
# NIH Chemical Genomics Center [NCGC]
# U.S. Environmental Protection Agency [EPA]
# National Institutes of Environmental Health Sciences [NIEHS]
# National Toxicology Program [NTP]
# The sonic hedgehog (Shh) pathway is essential for normal embryonic development. Dysregulation of the Shh pathway can cause severe developmental defects in organs. Therefore chemicals that interfere with the pathway are potential developmental toxicants. A cell line designated 3T3Gli1-Luc (DMB/OARSA/CFSAN/FDA, Laurel, MD), a NIH/3T3 derived clone containing stably integrated Gli1-Luc reporter is used to detect chemical interference of the Shh pathway, by changes in the expression of the firefly Luc gene under the control of the Gli1 transcriptional response element. This cell line was used to screen Tox21 libraries for identifying and prioritizing the potential developmental toxicants that interfere Shh pathway.
# 3T3 Gli1-Luc cells were dispensed at 2,000 per well in 5uL of culture medium into white solid bottom 1536-well plates (Greiner Bio-One, Monroe, NC) using a Multidrop Combi (Thermo Scientific, Waltham, MA) dispenser. The assay plates were incubated at 37 C and 5% CO2 for 4hr, and then 23nL of compounds dissolved in DMSO and positive control were transferred using a Pintool station (Wako, San Diego, CA). The assay plates were incubated at 37C and 5% CO2 for 24hr. For luciferase read, 4uL of Amplite Luciferase reporter gene assay reagent (AAT Bioquest, Inc. Sunnyvale, CA) was added to each well of the assay plates using Flying Reagent Dispenser (FRD, Aurora Discovery, San Diego, CA) and incubated at room temperature for 30min. The luminescence signal was measured using a ViewLux plate reader (Perkin Elmer, Shelton, CT).
# % is scaled to controls: 0 for no effect and ±100 for the full control effect.
row,Structure (SMILES),activity change
1,C(CCOCC1CO1)COCC1CO1 (stereo not given),0.0716%
2,OCCSCSCCO,-0.47%
3,CC1=C(C(=O)O)N2C(=O)[C@@H](N)[C@H]2SC1,0.0682% [at 18.9 µM]
4,CC(CCc1ccccc1)NC(C)C(O)c1ccc(O)cc1 (stereo not given),0.579% [at 42.5 µM]
5,N#Cc1c(Cl)cccc1Cl,-1.99%
6,Cc1ncc2n1-c1ccc(Cl)cc1C(c1ccccc1F)=NC2,-3.45% [at 42.5 µM]
7,CCN(CC)C(=O)[C@@H]1C=C2c3cccc4[nH]cc(c34)C[C@H]2N(C)C1,-0.165% [at 240 µM]
8,NC(=S)C(N)=S,0.466%
9,COc1cc(OC)nc(NC(=O)NS(=O)(=O)c2ncccc2C(=O)N(C)C)n1,-0.0034%
10,CC(C)CC#N,-20.1%
11,CCOP(=S)(OCC)SCSc1ccc(Cl)cc1,1.07%
12,C=CC1CC=CCC1 (stereo not given),-0.386%
13,CCN(Cc1ccc(Cl)nc1)/C(=C/[N+](=O)[O-])NC,0.466% [at 42.5 µM]
14,CN(N=O)C(N)=O,-0.58%
15,Nc1cc2c3c(c1)C(c1ccccc1)=N[C@@H](NC(=O)c1cccnc1)C(=O)N3CC2,-0.808%
16,CNC(=O)O/N=C(\C)SC,0.658%
17,CCOC(=O)C1(c2ccccc2)CCN(CCc2ccc(N)cc2)CC1,2.31% [at 42.5 µM]
18,CC(C)CC(N(C)C)C1(c2ccc(Cl)cc2)CCC1 (stereo not given),0.0749% [at 42.5 µM]
19,N#CCNCC#N,0.869%
20,CC(C)CP(=S)(S)CC(C)C,1.07%

row,Structure (SMILES),activity change
1,COc1cc(C[C@@H](C)N)c(OC)cc1C,0.113%
2,CCC1(c2ccccc2)C(=O)NC(=O)NC1=O,0.4%
3,O=C1OC(CCN2CCCCC2)OC1(c1ccccc1)c1ccccc1 (stereo not given),-5.67% [at 42.5 µM]
4,CC(C1CC1)C(O)(Cn1cncn1)c1ccc(Cl)cc1 (stereo not given),0.238%
5,CCCSC(=O)Cl,-0.443%
6,CCOc1nc(C(Cl)(Cl)Cl)ns1,-0.32%
7,CCCCc1ccc(O)cc1,-1.32%
8,Nc1ccccc1Cl,0.273%
9,CCN(CC)C(C)C(=O)c1ccccc1 (stereo not given),-1.12% [at 42.5 µM]
10,Cc1coc2c1CCC(C)C2 (stereo not given),0.2%
11,CC(C(=O)c1ccccc1)N(C)C (stereo not given),0.0908% [at 42.5 µM]
12,O=C1OC(=O)C2C1C1(Cl)C(Cl)=C(Cl)C2(Cl)C1(Cl)Cl (stereo not given),-0.0922%
13,O=C1CN=C(c2ccccc2)c2cc([N+](=O)[O-])ccc2N1,-0.748% [at 42.5 µM]
14,COC(=O)c1ccccc1S(=O)(=O)NC(=O)Nc1nc(C)cc(C)n1,-0.544%
15,CC1CN1P(=O)(N1CC1C)N1CC1C (stereo not given),0.585%
16,O=[N+]([O-])c1cc(Cl)c(Cl)c(Cl)c1,1.8%
17,Cc1nc(N)nc(N)n1,-0.453%
18,BrCCCCCCBr,0.0138%
19,O=C(O)c1cccc(Cl)c1,-0.186%
20,COC(=O)c1c(C(F)F)nc(C(F)(F)F)c(C2=NCCS2)c1CC(C)C,0.579%
